“And” between values parts separate entries of the source, which are not always exact repeats. Equal values may be shown once. Hit rate of the full screen: of about 5,500 compounds, about 2,000 (36%) were called active. About 18% were inconclusive and are not listed. Cut-off read from the data, not from the text of the source: active = normalized growth mostly below about 0.91 (no sharp cut-off); inconclusive = no clear call, values can overlap the other calls; inactive = mostly above about 0.92. Some of the results follow.
Assay: chemical genetic growth profiling, strain panel (AID 1159580);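 note: tested at 20 µM; growth read once vehicle control cultures reached saturation at 30 °C; 1 = growth at the plate median or of vehicle wells; lower values mean less growth of the strain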
Conditions: growth OD
[1] = S. cerevisiae deletion strains, locus YAL013W, strain DEP1, hits give low values
[2] = S. cerevisiae deletion strains, locus YBR229C, strain ROT2, hits give low values
[3] = S. cerevisiae deletion strains, locus YDL101C, strain DUN1, hits give low values
[4] = S. cerevisiae deletion strains, locus YDL134C, strain PPH21, hits give low values
[5] = S. cerevisiae deletion strains, locus YDR150W, strain NUM1, hits give low values
[6] = S. cerevisiae deletion strains, locus YEL061C, strain CIN8, hits give low values
[7] = S. cerevisiae deletion strains, locus YGR078C, strain PAC10, hits give low values
[8] = S. cerevisiae deletion strains, locus YGR229C, strain SMI1, hits give low values
[9] = S. cerevisiae deletion strains, locus YHR030C, strain SLT2, hits give low values
[10] = S. cerevisiae deletion strains, locus YJR043C, strain POL32, hits give low values
[11] = S. cerevisiae deletion strains, locus YJR075W, strain HOC1, hits give low values
[12] = S. cerevisiae deletion strains, locus YKL190W, strain CNB1, hits give low values
[13] = S. cerevisiae deletion strains, locus YLR039C, strain RIC1, hits give low values
[14] = S. cerevisiae deletion strains, locus YLR262C, strain YPT6, hits give low values
[15] = S. cerevisiae deletion strains, locus YMR263W, strain SAP30, hits give low values
[16] = S. cerevisiae deletion strains, locus YMR307W, strain GAS1, hits give low values
[17] = S. cerevisiae deletion strains, locus YNL153C, strain GIM3, hits give low values
[18] = S. cerevisiae deletion strains, locus YNL322C, strain KRE1, hits give low values
[19] = S. cerevisiae deletion strains, locus YPL055C, strain LGE1, hits give low values
[20] = S. cerevisiae deletion strains, locus YPL241C, strain CIN2, hits give low values

Measured: normalized growth

CC(=O)[C@@]1(O)CCC2C3C=C(Cl)C4=CC(=O)[C@@H]5CC5[C@]4(C)C3CC[C@@]21C (stereo partly specified)
inactive: [1] 1.02 | S. cerevisiae deletion strains, locus YBR021W, strain FUR4, hits give low values 0.996 | [2] 1.01 | S. cerevisiae deletion strains, locus YCL029C, strain bik1, hits give low values 1.02 | S. cerevisiae deletion strains, locus YDL035C, strain GPR1, hits give low values 1 | S. cerevisiae deletion strains, locus YDL074C, strain BRE1, hits give low values 0.991 | [3] 1.01 | [4] 1.01 | S. cerevisiae deletion strains, locus YDL185W, strain tfp1, hits give low values 1.01 | S. cerevisiae deletion strains, locus YDL192W, strain arf1, hits give low values 0.998 | S. cerevisiae deletion strains, locus YDR101C, strain arx1, hits give low values 1.01 | [5] 1.02 | S. cerevisiae deletion strains, locus YDR162C, strain NBP2, hits give low values 1 | S. cerevisiae deletion strains, locus YDR318W, strain mcm21, hits give low values 1 | S. cerevisiae deletion strains, locus YDR388W, hits give low values 1.01 | S. cerevisiae deletion strains, locus YDR502C, strain sam2, hits give low values 1.01 | [6] 1.01 | S. cerevisiae deletion strains, locus YER110C, hits give low values 1.02 | S. cerevisiae deletion strains, locus YER155C, strain BEM2, hits give low values 0.998 | S. cerevisiae deletion strains, locus YER167W, strain BCK2, hits give low values 0.988 | S. cerevisiae deletion strains, locus YGL078C, strain dbp3, hits give low values 1 | S. cerevisiae deletion strains, locus YGL086W, strain mad1, hits give low values 1.01 | S. cerevisiae deletion strains, locus YGL248W, strain PDE1, hits give low values 1 | [7] 0.999 | S. cerevisiae deletion strains, locus YGR135W, strain pre9, hits give low values 1.01 | [8] 1.01 | S. cerevisiae deletion strains, locus YGR252W, strain gcn5, hits give low values 0.952 | [9] 1.01 and 1.03 | S. cerevisiae deletion strains, locus YHR079C, strain IRE1 (second series), hits give low values 1.02 | S. cerevisiae deletion strains, locus YHR079C, strain IRE1, hits give low values 1.05 | S. cerevisiae deletion strains, locus YHR094C, strain hxt1, hits give low values 1.01 | S. cerevisiae deletion strains, locus YHR129C, strain ARP1, hits give low values 1 | S. cerevisiae deletion strains, locus YHR200W, strain rpn10, hits give low values 1.02 | S. cerevisiae deletion strains, locus YIL066C, strain RNR3, hits give low values 1.01 | S. cerevisiae deletion strains, locus YIL073C, strain SPO22, hits give low values 1.01 | S. cerevisiae deletion strains, locus YIL125W, strain kgd1, hits give low values 1.01 | S. cerevisiae deletion strains, locus YIR030C, strain dcg1, hits give low values 1.02 | S. cerevisiae deletion strains, locus YJL095W, strain BCK1, hits give low values 1.02 and 1.03 | S. cerevisiae deletion strains, locus YJL134W, strain LCB3, hits give low values 1.01 | S. cerevisiae deletion strains, locus YJL168C, strain set2, hits give low values 1.01 | S. cerevisiae deletion strains, locus YJL187C, strain SWE1 (second series), hits give low values 1.02 | [10] 1 | S. cerevisiae deletion strains, locus YJR066W, strain TOR1, hits give low values 0.95 | [11] 1.03 | S. cerevisiae deletion strains, locus YKL009W, strain mrt4, hits give low values 0.999 | S. cerevisiae deletion strains, locus YKL068W, hits give low values 1.01 | S. cerevisiae deletion strains, locus YKL085W, strain MDH1 (second series), hits give low values 0.999 | S. cerevisiae deletion strains, locus YKL085W, strain MDH1, hits give low values 0.999 | [12] 1.01 | S. cerevisiae deletion strains, locus YKR001C, strain vps1, hits give low values 0.995 | [13] 0.984 | S. cerevisiae deletion strains, locus YLR058C, strain SHM2, hits give low values 1.01 | S. cerevisiae deletion strains, locus YLR102C, strain apc9, hits give low values 1.01 | S. cerevisiae deletion strains, locus YLR113W, strain HOG1, hits give low values 0.974 | [14] 1 | S. cerevisiae deletion strains, locus YLR268W, strain sec22, hits give low values 1.02 | S. cerevisiae deletion strains, locus YLR330W, strain CHS5, hits give low values 1.01 | S. cerevisiae deletion strains, locus YLR342W, strain FKS1 (second series), hits give low values 1.01 | S. cerevisiae deletion strains, locus YLR371W, strain rom2, hits give low values 1.02 | S. cerevisiae deletion strains, locus YLR418C, strain cdc73, hits give low values 0.993 | S. cerevisiae deletion strains, locus YML016C, strain PPZ1, hits give low values 1.02 | S. cerevisiae deletion strains, locus YML032C, strain rad52, hits give low values 1.02 | S. cerevisiae deletion strains, locus YML124C, strain tub3, hits give low values 1.01 | S. cerevisiae deletion strains, locus YMR078C, strain ctf18, hits give low values 1 | S. cerevisiae deletion strains, locus YMR223W, strain ubp8, hits give low values 1.01 | [15] 1.02 | [16] 0.943 | S. cerevisiae deletion strains, locus YNL067W, strain RPL9B, hits give low values 1.02 | S. cerevisiae deletion strains, locus YNL128W, strain TEP1, hits give low values 1.03 | [17] 1.01 | S. cerevisiae deletion strains, locus YNL183C, strain NPR1, hits give low values 0.958 | S. cerevisiae deletion strains, locus YNL233W, strain BNI4, hits give low values 0.987 | S. cerevisiae deletion strains, locus YNL250W, strain rad50, hits give low values 1.01 | S. cerevisiae deletion strains, locus YNL271C, strain bni1, hits give low values 1.01 | S. cerevisiae deletion strains, locus YNL298W, strain CLA4, hits give low values 1.01 | S. cerevisiae deletion strains, locus YNL307C, strain MCK1, hits give low values 1 | [18] 1.01 | S. cerevisiae deletion strains, locus YNR052C, strain pop2, hits give low values 1.01 | S. cerevisiae deletion strains, locus YOL006C, strain TOP1, hits give low values 1.02 | S. cerevisiae deletion strains, locus YOL012C, strain htz1 1.53 | S. cerevisiae deletion strains, locus YOL147C, strain pex11, hits give low values 1 | S. cerevisiae deletion strains, locus YOR061W, strain CKA2, hits give low values 1.01 | S. cerevisiae deletion strains, locus YOR069W, strain VPS5, hits give low values 1.01 | S. cerevisiae deletion strains, locus YOR136W, strain idh2, hits give low values 1 | S. cerevisiae deletion strains, locus YOR144C, strain elg1, hits give low values 1 | S. cerevisiae deletion strains, locus YOR184W, strain ser1, hits give low values 1 | S. cerevisiae deletion strains, locus YOR231W, strain MKK1, hits give low values 1.01 | S. cerevisiae deletion strains, locus YOR316C, strain cot1, hits give low values 1.01 | [19] 1.01 | [20] 1.01 | S. cerevisiae deletion strains, locus YPL256C, strain CLN2, hits give low values 1.04 | S. cerevisiae deletion strains, locus YPR119W, strain clb2, hits give low values 1 | S. cerevisiae deletion strains, locus YPR141C, strain kar3, hits give low values 0.998 | S. cerevisiae deletion strains, locus YPR163C, strain tif3, hits give low values 1.01 | S. cerevisiae deletion strains, locus YPR167C, strain met16, hits give low values 1.01 | S. cerevisiae deletion strains, strain wtn01, hits give low values 1.02 | S. cerevisiae strains, strain wild type, hits give low values 1

CCN(CCS(=O)(=O)c1ccc(C)cc1)S(=O)(=O)c1ccccc1
inactive: [1] 1.02 | [2] 1.01 | S. cerevisiae deletion strains, locus YCL061C, strain MRC1, hits give low values 0.988 | [3] 0.991 | [4] 0.987 | [5] 1.01 | [6] 0.987 | [7] 0.998 | [8] 0.999 | [9] 0.993 | S. cerevisiae deletion strains, locus YHR087W, strain rtc3, hits give low values 0.994 | [10] 1 | [11] 0.995 | [12] 0.998 | [13] 1.05 | S. cerevisiae deletion strains, locus YLR058C, strain SHM2 (second series), hits give low values 0.998 | S. cerevisiae deletion strains, locus YLR085C, strain ARP6, hits give low values 1.06 | [14] 1.05 | S. cerevisiae deletion strains, locus YML094W, strain GIM5, hits give low values 1.03 | S. cerevisiae deletion strains, locus YMR219W, strain ESC1, hits give low values 1.01 | [15] 0.988 | [16] 0.969 | [17] 0.984 | S. cerevisiae deletion strains, locus YNL298W, strain CLA4 (second series), hits give low values 1.01 | [18] 1.01 | S. cerevisiae deletion strains, locus YNR030W, strain Alg12, hits give low values 0.99 | [19] 1.06 | [20] 1 | S. cerevisiae deletion strains, locus YPR135W, strain CTF4, hits give low values 0.943
